Holding throughout (assay): qHTS profiling for inhibitors of Plasmodium falciparum proliferation (AID 504749); note: nearly all actives have a fitted effect of over 60% in size
What all share (conditions): P. falciparum in erythrocytes, SYBR Green DNA, 72 h; series mostly up to 28.7 µM
In general terms: qHTS replaces the single test concentration by a dilution series.

The subject of assay [1] is DIV14. In short, it runs like this: (§1)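 Fluorescence of SYBR Green-bound parasite DNA, read at 485/535 nm, served as the growth measure. Infected erythrocytes were cultured with compound 72 h; artemisinin (0.29 uM) and DMSO wells defined the normalization range.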
In assay [2] the test system is DIV17. A digest of the protocol: as §1
Assay [3] concerns Dd2. A digest of the protocol:
as §1

The test system of assay [4] is ECU. A digest of the protocol: as §1
Assay [5] concerns FAB9. In short, it runs like this:
as §1

For assay [6], the system named is GB4. A digest of the protocol:
as §1

Assay [7] has as its system ICS. A digest of the protocol:
as §1

For assay [8], the system named is N140. In short, it runs like this: as §1
Assay [9] relates to P93_24. In short, it runs like this: as §1
Assay [10] has as its system P94_40. A digest of the protocol:
as §1

In assay [11] the test system is PAD. A digest of the protocol:
as §1

Assay [12] deals with PC15. A digest of the protocol: as §1
Assay [13] deals with SC27B. In short, it runs like this:
as §1

In assay [14] the test system is DFO2036. In short, it runs like this: as §1
Assay [15] concerns DIV30. A digest of the protocol: as §1
Assay [16] relates to HB3. A digest of the protocol:
as §1

The subject of assay [17] is JCK. In short, it runs like this: as §1
The test system of assay [18] is PC26. In short, it runs like this: as §1
Assay [19] concerns PC49. In short, it runs like this: as §1
Assay [20] relates to CP335. In short, it runs like this:
as §1

Records with an inconclusive call do not appear. Active and inactive are the calls of the source. Calls come from the whole dose curve; as a rule, active = well fitted inhibition curve with a large enough effect; inconclusive = small, poorly fitted or top-dose-only effect; inactive = flat fitted curve, though single readings scatter.
Potency is the fitted concentration of half-maximal effect.

Turning to `CC(C)NCC(O)c1ccccc1Cl` (stereo unspecified), the Potency is 6.75 µM (active) in [1]; 6.75 µM (active) in assay [2]; 11.2 µM (active) in [3]; 7.94 µM (active) in [4]; 8.49 µM (active) in assay [6]; 4.47 µM (active) in assay [7]. Besides, the Potency in assay [8] is 7.08 µM (active); in assay [9], 12.6 µM (active); in assay [10], 3.98 µM (active); in [11], 7.94 µM (active); in assay [12], 11.2 µM (active); in [13] it was 10 µM (active). Moreover, the Potency entry in assay [5] was “inactive”.
Consider `N#CC(C#N)=Cc1ccc(O)c(O)c1`, for which the Potency result in assay [14], in assay [1], in [15], in assay [3], in assay [4] and in assay [5] was “inactive” each time. Moreover, the Potency entry in assay [16], in assay [7], in assay [17], in assay [8], in [9] and in assay [10] was “inactive” throughout. Moreover, the Potency entry in assay [11], in assay [12], in assay [18], in assay [19] and in assay [13] was “inactive” in each case.
For `Oc1cc(Cl)ccc1Oc1ccc(Cl)cc1Cl`, the Potency in assay [14] was 10 µM (active); in assay [1], 3.01 µM (active); in assay [2], 6.01 µM (active); in assay [15] it was 6.75 µM (active); in assay [3], 11.2 µM (active); in [4], 6.31 µM (active). For the same compound, the Potency in [5] was 11.2 µM (active); in assay [6] it was 4.78 µM (active); in [16], 8.91 µM (active); in [7], 1.58 µM (active); in [17] it was 11.2 µM (active); in assay [8], 3.16 µM (active). The Potency in [9] is 6.31 µM (active); in assay [10], 4.47 µM (active); in assay [11], 5.01 µM (active); in [12] it was 7.08 µM (active); in [18], 7.57 µM (active); in [19], 12.6 µM (active). For the same compound, the Potency in assay [13] is 4.47 µM (active).
As for `CCN(CC)CCOC(=O)C(O)(c1ccccc1)c1ccccc1`, the Potency result in assay [14], in assay [2], in assay [15], in assay [3], in assay [4] and in [5] was “inactive” throughout. Further, the Potency result in assay [6], in [16], in assay [7], in [17], in assay [8] and in assay [9] was “inactive” throughout. The Potency entry in assay [10], in assay [11], in assay [12], in [18], in [19] and in assay [13] was “inactive” throughout.
Regarding `c1ccc2c(c1)Nc1ccccc1S2`, the Potency is 8.49 µM (active) in assay [20]; 6.75 µM (active) in [1]; 7.57 µM (active) in [2]; 3.79 µM (active) in assay [6]; 12.6 µM (active) in assay [7]. Also, the Potency entry in [3], in assay [5], in assay [17], in assay [8], in [19] and in assay [13] was “inactive” in each case.
As to `Cc1ccc(S(=O)(=O)N[C@@H](CCCCN)C(=O)CCl)cc1`, the Potency result in assay [15], in assay [5], in assay [12] and in [18] was “inactive” throughout. For the same compound, the Potency in assay [7] is 12.6 µM (active); in assay [9] it was 10 µM (active); in assay [10] it was 11.2 µM (active); in [11], 12.6 µM (active).
On to `CCCN1CCC[C@@H]2Cc3[nH]ncc3C[C@H]21`, for which the Potency result in [20], in assay [1], in assay [2], in assay [15], in assay [6] and in [18] was “inactive” each time.
With `NCC1(CC(=O)O)CCCCC1`, the Potency result in assay [14], in [1], in assay [2], in [15], in assay [3] and in assay [4] was “inactive” throughout. For the same compound, the Potency result in assay [5], in assay [6], in assay [16], in assay [7], in assay [17] and in assay [8] was “inactive” throughout. Moreover, the Potency entry in [9], in [10], in assay [11], in assay [12], in [18] and in [19] was “inactive” in each case. Further, in [13], the Potency result is “inactive”.
For `Fc1ccc(C(OCCN2CCN(CCCc3ccccc3)CC2)c2ccc(F)cc2)cc1`, the Potency in assay [20] was 9.53 µM (active); in assay [14], 11.2 µM (active); in [1] it was 10.7 µM (active); in assay [2], 10.7 µM (active); in assay [4] it was 10 µM (active); in [6] it was 15.1 µM (active). In addition, the Potency was 8.91 µM (active) in assay [16]; 3.55 µM (active) in [7]; 11.2 µM (active) in assay [17]; 5.01 µM (active) in assay [8]; 4.47 µM (active) in [9]; 7.94 µM (active) in assay [10]. Further, the Potency in [11] was 8.91 µM (active); in assay [12], 11.2 µM (active); in assay [18], 12 µM (active); in assay [19], 8.91 µM (active); in assay [13] it was 8.91 µM (active).
In the case of `C=C(C)[C@H]1Cc2c(ccc3c2O[C@@H]2COc4cc(OC)c(OC)cc4[C@@H]2C3=O)O1`, the Potency entry in [14], in assay [3], in assay [4], in assay [5], in [16] and in [17] was “inactive” each time. Moreover, the Potency result in assay [8], in assay [9], in [11], in assay [12], in assay [18] and in [19] was “inactive” in each case. The Potency result in assay [13] is “inactive”. For the same compound, in assay [7], the Potency was 11.2 µM (active).
In the case of `Cc1cccc(C)c1NC1=NCCCS1`, the Potency in assay [3] was 12.6 µM (active); in assay [6], 8.49 µM (active); in assay [7], 12.6 µM (active). Also, the Potency entry in assay [4], in assay [5], in [16], in assay [17], in assay [12] and in assay [13] was “inactive” throughout.
Regarding `COc1ccc(C(=O)c2c(C)n(CCN3CCOCC3)c3ccccc23)cc1`, the Potency entry in [20], in assay [14], in assay [15], in assay [3], in assay [4] and in assay [5] was “inactive” throughout. Besides, the Potency entry in assay [16], in assay [17], in assay [8], in [9], in assay [11] and in [12] was “inactive” each time. Moreover, the Potency result in assay [19] and in assay [13] was “inactive” in each case.
Turning to `Clc1cccc(N2CCNCC2)c1`, the Potency entry in assay [14], in assay [15], in assay [4], in assay [5], in assay [16] and in [7] was “inactive” in each case. The Potency result in assay [17], in assay [8], in [9], in assay [10], in assay [11] and in assay [12] was “inactive” throughout. For the same compound, the Potency entry in assay [18], in assay [19] and in assay [13] was “inactive” in each case.
Regarding `CC[C@@H](CO)NC(=O)[C@@H]1C=C2c3cccc4[nH]cc(c34)C[C@H]2N(C)C1`, the Potency result in assay [14], in assay [1], in [2], in [15], in assay [3] and in assay [4] was “inactive” each time. Besides, the Potency entry in [5], in assay [6], in assay [16], in [7], in [17] and in [8] was “inactive” in each case. The Potency entry in assay [9], in assay [10], in assay [11], in assay [12], in assay [18] and in assay [19] was “inactive” in each case. Moreover, the Potency entry in [13] was “inactive”.
Consider `CC(C)(C)CC(C)(C)c1ccc(O)cc1`, for which the Potency result in assay [20], in assay [14], in assay [15], in assay [5], in assay [17] and in [8] was “inactive” in each case. For the same compound, the Potency entry in assay [9], in assay [11], in assay [12], in assay [18] and in [13] was “inactive” in each case.
Regarding `NCC(O)c1ccc(O)cc1` (stereo unspecified), the Potency result in [20], in assay [14], in assay [2], in [15], in assay [3] and in assay [4] was “inactive” throughout. For the same compound, the Potency result in assay [5], in assay [6], in [16], in assay [7], in assay [17] and in assay [8] was “inactive” throughout. In addition, the Potency entry in [9], in [10], in [11], in assay [12], in assay [18] and in assay [19] was “inactive” in each case. Further, the Potency entry in assay [13] was “inactive”.
Take `C=C1CC[C@@]2(O)[C@H]3Cc4ccc(O)c5c4[C@@]2(CCN3CC2CC2)[C@H]1O5`: the Potency result in assay [20], in [14], in assay [2], in [15], in assay [4] and in assay [5] was “inactive” throughout. The Potency result in assay [16], in [7], in assay [17], in [8], in assay [9] and in assay [10] was “inactive” throughout. In addition, the Potency entry in assay [11], in [12], in assay [18], in assay [19] and in assay [13] was “inactive” in each case.

Source of the values: PubChem BioAssay (NCATS).
